# Rows were chosen to be rich in hits. Some 5.4% of all compounds tested hit in one or more screens of this group.
# PfM18AAP inh – PfM18AAP enzyme inhibition; hit rate 1.2% among 290,000; inhibition, % at 7.35 µM; recombinant PfM18AAP, H-Glu-NHMec fluorogenic cleavage;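 active means inhibition above the campaign mean inhibition over all tested compounds plus 3 SD, cut at about 28% in these data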;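 further: 0% = plate median of test compound wells and 100% = 2 mM ZnCl2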
# ALR inh – blocks human ALR sulfhydryl oxidase activity; P55789; purified ALR, DTT oxidation, H2O2 HRP-luminol luminescence; inhibition, % (test concentration not listed); hit rate 3.8% among 290,000; AID 485317;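 active means mean replicate inhibition above about 79%, with every replicate also reaching it, limit read from the data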
# Target sequence (P55789 whole entry, looked up): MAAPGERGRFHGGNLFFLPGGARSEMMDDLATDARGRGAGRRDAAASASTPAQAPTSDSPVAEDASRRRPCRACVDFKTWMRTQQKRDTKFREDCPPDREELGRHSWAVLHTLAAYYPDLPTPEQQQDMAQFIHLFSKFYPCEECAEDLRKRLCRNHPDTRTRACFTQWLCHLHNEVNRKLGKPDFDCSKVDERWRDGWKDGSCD
# Granule exo inh – blocks lytic granule exocytosis; TALL-104 LAMP-1 surface exposure, flow cytometry; cells stimulated with thapsigargin and PMA; inhibition, % at 10 µM; hit rate 0.66% among 360,000;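 active means inhibition above about 55%, limit read from the data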
# JMJD2C inh – human JMJD2C demethylase inhibition. inhibition, % at 2.35 µM. GST-JMJD2C(1-420) H3K9me3 demethylation, DELFIA europium. Q9H3R0. hit rate 0.069% among 330,000;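 active means more than half of a compound's replicate wells show inhibition beyond 50%, single wells judged on their own value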;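 further: signal counts dimethyl H3K9 product captured on neutravidin plate; 0% = median of DMSO wells and 100% = 0.3 times that DMSO median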
# Target sequence (Q9H3R0 1-420 limits assumed): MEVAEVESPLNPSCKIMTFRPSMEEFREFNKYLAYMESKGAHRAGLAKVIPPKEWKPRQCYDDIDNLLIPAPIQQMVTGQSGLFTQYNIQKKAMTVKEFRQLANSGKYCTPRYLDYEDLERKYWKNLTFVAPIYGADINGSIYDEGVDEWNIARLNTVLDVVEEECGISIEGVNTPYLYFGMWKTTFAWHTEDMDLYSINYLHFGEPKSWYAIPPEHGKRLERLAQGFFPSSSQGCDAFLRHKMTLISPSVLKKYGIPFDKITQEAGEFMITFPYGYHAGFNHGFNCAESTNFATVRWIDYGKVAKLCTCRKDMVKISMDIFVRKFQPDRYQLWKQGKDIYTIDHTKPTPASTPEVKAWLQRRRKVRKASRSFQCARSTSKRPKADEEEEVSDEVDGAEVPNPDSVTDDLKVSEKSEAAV
# SMARCA2 activ – activators of SMARCA2 function | activation, % at 9.1 µM | MG213 cells, MMTV-luciferase reporter, dexamethasone, overnight | hit rate 1% among 370,000; in the data active means activation above about 7.8%;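 further: 0% = vehicle wells and 100% = reference activator wells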
# beta cell repl – inducers of beta-cell replication in MIN6 cells. MIN6 cells proliferation, ATPlite luminescence, 48 h; cells starved in 0.2% serum; 100% = growth in 10% serum. proliferation, % at 10 µM. hit rate 0.29% among 330,000. AID 2380;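 active means compounds whose signal lies at least 3.5 SD above the mean of all wells on their plate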;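 further: 0% = DMSO-treated cells in low-serum medium and 100% = 10% serum control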
# SMARCA2 act conf – confirmation of SMARCA2 (BRM) function activators. shares compounds with SMARCA2 activ. hit rate 30% among 3,500. AID 652260. activation, % at 9.1 µM. MG213 cells, MMTV-luciferase with dexamethasone, luminescence, overnight; MG213 cells expressing E1A, Rb sequestered; DMSO wells 0%, reference activator 100%;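 active means activation above its plate's cutoff, the mean activation of tested wells plus 3 SD, cut at about 7.9% in these data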
# VP16 Luc act – counter-screen for SMARCA2 activators: GAL4-VP16 luciferase reporter activation; shares compounds with SMARCA2 activ; HEK293 GAL4-VP16 pG5luc reporter, luciferase luminescence; scaled: DMSO wells 0%, SAHA wells 100%; activation, % at 9.1 µM; hit rate 41% among 3,500; AID 686939;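 active means activation above the solvent-only control well mean plus 3 SD, averaged across control plates, cut at about 5.2% in these data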
# Active calls of the source: *; ? = inconclusive; . = no result shown; ! = repeats disagree.
SMILES,PfM18AAP inh,ALR inh,Granule exo inh,JMJD2C inh,SMARCA2 activ,beta cell repl,SMARCA2 act conf,VP16 Luc act
COc1ccc(Cc2nc3ccc(C(=O)NCc4cc(C)no4)cc3o2)cc1,-2.2,4.0,-3.9,6.9,10.2*,-3.9,1.9,5.7*
O=C(Nc1ccc(N2CCOCC2)cc1)c1nc2ccccc2s1,3.4,-3.4,3.3,28.2,12.5*,3.1,8.5*,11.9*
Cc1ccccc1CCN(C(=O)CN1C(=O)c2ccccc2S1(=O)=O)C(C(=O)NCC1CCCO1)c1ccncc1 (stereo unspecified),-7.8,0.0,-8.1,2.8,9.0*,0.4,-1.4,0.6
CCN(C(=O)C1CCCN1S(=O)(=O)c1cccnc1)c1ccccc1 (stereo unspecified),.,.,.,.,-3.6,.,.,.
C=CCc1ccc(OCCCCN2CCC(C)CC2)c(OC)c1,8.5,-1.6,-1.7,26.5,12.1*,0.0,-5.6,3.0
COc1ccccc1-c1n[nH]c(=S)n1N,5.6,-3.2,-0.9,-9.4,0.3,-2.8,.,.
COc1ccc(C2=Nc3ccccc3N(C(=O)c3ccncc3)C2C(=O)NC(C)(C)C)cc1 (stereo unspecified),.,.,-14.6,.,16.4*,.,-1.7,0.8
O=C(CC1NC2CCCCC2NC1=O)Nc1ccc2c(c1)OCO2 (stereo unspecified),-3.8,-5.3,-2.0,-12.2,11.3*,2.7,-0.6,0.5
Cc1ccccc1S(=O)(=O)N1CCC(c2nc3ccccc3o2)CC1,.,.,.,.,-4.0,.,.,.
COc1ccc(NC(=O)CSc2ccc(F)cc2)cc1S(=O)(=O)N1CCCCC1,-1.2,-1.6,1.8,-3.8,-3.3,0.0,.,.
Cc1nn(-c2ccccc2)c(Cl)c1/C=N/NC(=O)OC(C)(C)C,1.5,-1.4,0.4,-4.8,2.8,-0.9,.,.
O=C(NCC1CCCN1S(=O)(=O)c1cccs1)c1ccccc1F (stereo unspecified),.,-2.1,18.1,-1.4,8.4*,2.0,-5.5,1.8
Fc1cccc(CSc2ccc(-c3ccco3)nn2)c1,-9.8,49.7,-3.3,0.7,14.7*,0.0,13.1*,5.5*
COc1ccc([C@H]2CC(=O)C=C(c3ccc4c(c3)OCCO4)C2)cc1,.,-4.8,-6.4,0.7,8.3*,-2.1,2.2,1.9
O=C(CSc1nnc(-c2ccncc2)n1-c1ccc(Br)cc1)c1ccccc1,.,.,.,.,-1.1,.,.,.
CCOC(=O)c1nn(-c2ccc(Cl)cc2)c2nnc(Cc3ccccc3)c(=O)n12,-7.8,-3.7,-0.3,-4.6,12.1*,1.5,-1.9,-0.4
Cc1ccccc1C(=O)NC(=S)Nc1ccccc1C(=O)O,-1.9,23.5,-0.9,-42.8,6.5,-3.0,.,.
CCc1c(-c2ccccc2)ncn1CCc1ccccc1OC,.,.,.,.,-0.8,.,.,.
COc1ccc(CCNc2nc3ccccc3n3nnnc23)cc1OC,1.1,.,-7.3,-3.1,18.4*,8.8,3.6,2.0
CC(=O)Nc1ccc(NC(=O)CSc2nnc(-c3cccs3)o2)cc1,.,.,.,.,-5.5,.,.,.
Cc1ccc(-n2c(C)cc(-c3csc(N)n3)c2C)cc1,18.0,-1.7,6.5,-1.7,11.6*,-2.7,-10.5,-1.1
CNc1nc(C)nc(-c2ccccc2O)n1,-1.9,-16.6,-2.4,5.6,8.7*,3.8,7.6,5.1*
CCCN1CCC(=NNC(=O)c2ccc(Br)o2)CC1,-2.6,3.1,-0.4,-7.3,4.1,-0.4,.,.
O=C(Nc1cccc(Cl)c1)Nc1ccc2nccnc2c1,-5.2,-199.4,-3.7,-23.5,5.9,0.3,.,.
C[C@H]1COc2cc(N3CCC[C@H]3CO)ccc2S(=O)(=O)N1,.,.,-5.8,.,10.1*,.,-2.7,-0.2
SMILES,PfM18AAP inh,ALR inh,Granule exo inh,JMJD2C inh,SMARCA2 activ,beta cell repl,SMARCA2 act conf,VP16 Luc act
O=C(c1cccs1)n1ccc2ccc(-c3ccc4ccn(C(=O)c5cccs5)c4c3)cc21,.,.,.,.,-1.4,.,.,.
COc1ccc(NC(=S)Nc2ccc(Oc3ccccc3)cc2)cc1,-4.9,-2.0,-6.3,3.3,-1.3,-6.9,.,.
CCNC(=O)C[C@H]1CC[C@H]2[C@@H](COc3ccc(NC(=O)Nc4ccccc4)cc3C(=O)N2C)O1,.,.,.,.,-1.6,.,.,.
Cc1ccc(C(=O)CNc2cccc([N+](=O)[O-])c2)cc1,2.9,2.3,-1.3,-15.7,10.6*,-2.1,6.8,6.3*
COCCCNC(=O)C[C@H]1C[C@@]2(C(=O)OC)C(=C[C@H](C(C)(C)C)O[C@@H]2C)N(CCc2ccc(OC)c(OC)c2)C1=O,.,.,.,.,-2.6,.,.,.
CC1=NN(c2ccccc2)C(=O)/C1=C/C=C/c1ccccc1,9.2,0.8,?,-3.7,-0.7,-5.7,.,.
CC(C)Cn1nc(NS(=O)(=O)c2ccccc2)c2cc3ccccc3nc21,2.9,-5.7,-1.5,2.6,-4.1,-0.4,.,.
CC1CCCCN1C(=O)c1cc(-c2ccc3c(c2)OCO3)on1 (stereo unspecified),-1.1,.,-2.3,9.5,9.2*,-2.2,6.2,12.1*
COc1ccc(NC(=O)CSc2ccc(-c3ccco3)nn2)cc1,-10.7,-0.7,-3.4,3.8,0.1,-3.0,.,.
O=c1oc2ccccc2c(NCc2ccccc2)c1[N+](=O)[O-],4.2,5.9,-8.4,-8.0,-2.0,1.6,.,.
COc1cc(NC(=O)C2CCCN(S(=O)(=O)c3ccccc3[N+](=O)[O-])C2)cc(OC)c1 (stereo unspecified),.,.,.,.,-0.7,.,.,.
Cc1cc(NC(=O)c2ccccc2)ccc1NC(=O)c1ccccc1Cl,-6.5,-5.4,1.3,9.1,-0.7,-2.3,.,.
COc1cccc(C(=O)Nc2ccc3[nH]ncc3c2)c1,3.2,-38.6,1.1,-0.4,9.4*,-3.2,8.9*,15.1*
O=c1c2cc([N+](=O)[O-])ccc2sn1-c1ccccc1,.,.,10.8,.,-0.3,.,.,.
COc1cc(C(=O)ON=C2C=C(C)C(=O)C(C)=C2)cc(OC)c1OC,-11.2,57.4,-1.1,-5.9,-1.6,4.8,.,.
Cc1ccc(NC(=O)CNCc2ccccc2OCC(=O)Nc2ccc(I)cc2)cc1,.,.,.,.,4.8,.,.,.
c1ccc(-c2ccc(-c3ccncn3)cc2)cc1,.,-7.8,-8.2,-8.6,9.1*,-1.0,4.6,7.6*
CC(C)(C)NC(=O)NCCc1ccccc1,-5.6,-5.2,7.9,-8.6,9.9*,0.0,10.2*,8.2*

# Source: PubChem BioAssay (several laboratories)
